Laboratory results taken from PubChem BioAssay (NCI).
About 83,000 compounds went through this panel and 20% of them were active in at least one assay; those are over-represented in the sample as a whole.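 The endpoint reported here, percent growth, reads 100 for growth as untreated, 0 for no net growth and -100 for all cells dead.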 Active and inactive are the calls of the source. Rule for the calls: active = growth percent below 10; inactive = the rest.

Tests used:
Experiment in all cases: NCI-60 one-dose screen, 48 h (100 = growth as untreated, 0 = no growth, -100 = all killed)
Conditions in all cases: 10 µM
[1] = system: SK-MEL-2 melanoma
[2] = system: SN12C renal
[3] = system: UO-31 renal
[4] = system: TK-10 renal
[5] = system: ACHN renal
[6] = system: CAKI-1 renal
[7] = system: A498 renal
[8] = system: CCRF-CEM leukemia
[9] = system: MOLT-4 leukemia
[10] = system: SR leukemia
[11] = system: RPMI-8226 leukemia
[12] = system: OVCAR-8 ovarian
[13] = system: OVCAR-5 ovarian
[14] = system: OVCAR-4 ovarian
[15] = system: SK-OV-3 ovarian
[16] = system: IGROV1 ovarian
[17] = system: OVCAR-3 ovarian
[18] = system: HS 578T breast
[19] = system: NCI/ADR-RES ovarian

Measured: growth

C[C@@H]1N=C(c2ccc(Br)cc2)Nc2nc3ccccn3c2C1=O
inactive: [1] 47.4% | [2] 91.8% | [3] 62% | [4] 110% | [5] 69.2% | [6] 44.1% | [7] 69.9% | [8] 79.4% | [9] 57.5% | [10] 30% | [11] 94% | [12] 72.5% | [13] 82.4% | [14] 77.5% | [15] 72% | [16] 43.1% | [17] 17.3% | [18] 71.3% | [19] 39.4%

CC(C)/C=N/NC(N)=S
inactive: [1] 103% | [2] 85.5% | [3] 72.4% | [4] 109% | [5] 90.6% | [6] 89% | [7] 82.7% | [8] 28.9% | [9] 64.9% | [10] 51.9% | [11] 60.4% | [12] 62.9% | [13] 78.7% | [14] 46.1% | [15] 110% | [16] 34% | [17] 53% | [18] 90.7% | [19] 75%

O=C(Nc1ccc(CN2CCOCC2)cc1)c1ccc(-c2cc(Cl)ccc2Cl)o1
active: [10] -12.9% | [11] -5.45%
inactive: [1] 55.5% | [2] 63.4% | [3] 25.4% | [4] 49.4% | [5] 41.8% | [6] 43.5% | [7] 87.1% | [8] 38.6% | [9] 42.9% | [12] 36% | [13] 72.1% | [14] 50.6% | [15] 81.5% | [16] 34% | [17] 70.9% | [18] 72.2% | [19] 46.9%

COc1nc2c(c(=O)[nH]1)C(c1ccc(Oc3ccnc4cc(Cl)ccc34)c(OC)c1)C=C(c1cc(OC)c(OC)c(OC)c1)N2 (centres undefined)
inactive: [1] 82.6% | [2] 90.7% | [3] 74.5% | [4] 103% | [5] 102% | [6] 94.1% | [7] 81.9% | [8] 87.4% | [9] 78% | [10] 74.1% | [11] 94.5% | [12] 97.4% | [13] 92.6% | [14] 106% | [15] 99.5% | [16] 107% | [17] 108% | [18] 98.3% | [19] 101%

COc1cc(Nc2ccnc(N3CCN(c4ccnc5cc(Cl)ccc45)CC3)n2)cc(OC)c1
inactive: [2] 19% | [5] 13.2% | [6] 20.2% | [13] 30.8% | [14] 30.4% | [17] 15% | [18] 24.6%
active: [1] -42.2% | [3] -1.54% | [4] -4.71% | [7] -1.87% | [8] 3.84% | [9] -45.9% | [10] -17% | [11] -27.6% | [12] 1.09% | [15] 6.6% | [16] 3.24% | [19] 7.19%

C=C[C@]1(C)C=C2C(=O)[C@@]3(O)OC(=O)[C@@]4(CCCC(C)(C)[C@H]34)[C@@]2(O)CC1
inactive: [15] 38.4%
active: [1] -66.5% | [2] -66.5% | [3] -99.4% | [4] -95.5% | [5] -100% | [6] -90.6% | [7] -94.6% | [8] -31.5% | [9] -13.6% | [10] -11% | [11] -25.4% | [12] -56.8% | [13] -71.7% | [14] -74.4% | [16] -92.8% | [17] -90.4% | [18] 0.722% | [19] -6.84%

O=C(C=P(c1ccccc1)(c1ccccc1)c1ccccc1)c1ccc(Br)cc1
inactive: [1] 94.3% | [2] 96.5% | [3] 53.7% | [4] 95% | [5] 78.7% | [6] 84.3% | [7] 64.3% | [8] 55% | [10] 56.6% | [11] 47.4% | [12] 89.1% | [13] 104% | [14] 95.5% | [15] 108% | [16] 91.4% | [17] 64.5% | [18] 107% | [19] 79.9%
active: [9] 0.436%

CCCOCC(O)CNCCN (centres undefined)
inactive: [1] 116% | [2] 92.8% | [3] 87.8% | [4] 102% | [5] 95.4% | [6] 92.5% | [7] 89% | [8] 97.6% | [9] 115% | [10] 99.2% | [11] 101% | [12] 102% | [13] 100% | [14] 102% | [15] 97.4% | [16] 116% | [17] 121% | [18] 112% | [19] 123%

COc1ccc2c(=O)cc(C(Cl)(Cl)Cl)oc2c1
inactive: [5] 10.6% | [13] 16.6% | [19] 10.3%
active: [1] -75.2% | [2] 2.57% | [3] -19.3% | [4] -20.4% | [6] -14.5% | [7] -68.5% | [8] -21.2% | [9] -23.9% | [10] -25.6% | [11] -27.2% | [12] -1.14% | [14] -12.9% | [15] 9.34% | [16] -7.04% | [17] -19.7% | [18] -13.9%

O=C(Cn1ccc(=O)[nH]c1=O)c1ccc([N+](=O)[O-])o1
inactive: [1] 101% | [2] 108% | [3] 109% | [4] 63.3% | [5] 110% | [6] 105% | [7] 115% | [8] 83% | [9] 106% | [10] 73.9% | [11] 65.5% | [12] 103% | [13] 114% | [14] 97.9% | [15] 112% | [16] 123% | [17] 96.9% | [18] 116% | [19] 107%

COc1ccc(C2C=C(c3ccc(Cl)c(Cl)c3)N=C3SC(C)=CN32)cc1OC (centres undefined)
inactive: [1] 79.2% | [2] 70.6% | [3] 60.7% | [4] 74.1% | [5] 68.3% | [6] 61.7% | [7] 105% | [8] 58.5% | [9] 48.8% | [10] 61.9% | [11] 38.4% | [12] 68.7% | [13] 97.1% | [14] 72.9% | [15] 109% | [16] 72.2% | [17] 60.9% | [18] 90.8% | [19] 79.4%

COc1cccc(-c2nnc(COc3ccc(-c4nc5ccccc5[nH]4)cc3OC)o2)c1
active: [10] 7.26%
inactive: [1] 99.3% | [2] 85.9% | [3] 87.9% | [4] 132% | [5] 103% | [6] 98.7% | [7] 71.8% | [8] 44.9% | [9] 71.5% | [11] 51% | [12] 67.3% | [13] 119% | [14] 103% | [15] 107% | [16] 101% | [17] 102% | [18] 102% | [19] 89%

O=C1NN(c2ccccc2)C(c2cccnc2)=N/C1=C\c1cccnc1
inactive: [1] 103% | [2] 102% | [3] 82.7% | [4] 110% | [5] 95.4% | [6] 89% | [7] 52.3% | [9] 96.4% | [10] 73.6% | [11] 83.3% | [12] 106% | [13] 85.8% | [14] 94.3% | [15] 104% | [16] 103% | [17] 89.8% | [18] 87.1% | [19] 91.2%
active: [8] -22%

C=CCNC(=S)NN
inactive: [1] 99.1% | [2] 81.7% | [3] 61.7% | [4] 96.2% | [5] 94.1% | [6] 91.6% | [7] 81% | [8] 63.2% | [9] 64.6% | [10] 54.6% | [11] 74.2% | [12] 71.2% | [13] 69.7% | [14] 96.8% | [15] 98.4% | [16] 45.3% | [17] 96.5% | [18] 89.5% | [19] 82.7%

Cc1ccc(/C=C2\CN(Cc3cn(CCNc4ccnc5cc(Cl)ccc45)nn3)C/C(=C\c3ccc(C)cc3)C2=O)cc1
active: [1] -27.5% | [2] -63.4% | [3] -78.8% | [5] -16.9% | [6] -13.6% | [7] -81.1% | [9] -10.4% | [10] -19.5% | [11] -30.2% | [12] 8.83% | [13] -10.9% | [15] 8.53% | [17] -50.6% | [19] 9.21%
inactive: [4] 29.9% | [8] 11.7% | [14] 30.3% | [16] 28.3% | [18] 13.9%

O=c1c2cccc3c(Nc4ccc(Br)cn4)ccc(c32)c2nc3ccccc3n12
inactive: [1] 108% | [2] 92.3% | [3] 52.1% | [4] 78.1% | [5] 90.2% | [6] 83.9% | [7] 93.9% | [8] 97.9% | [9] 92.9% | [10] 52.9% | [11] 56.2% | [12] 103% | [13] 90.7% | [14] 53.7% | [15] 94.3% | [16] 48.9% | [17] 94.1% | [18] 81.2% | [19] 93.5%
